Measured values reported in paper PMC7862700, “An all-to-all approach to the identification of sequence-specific readers for epigenetic DNA modifications on cytosine”.

Columns and labels:
Assay in all cases: DAPPL (digital affinity profiling via proximity ligation, sequencing); 10 mM Tris-HCl pH 7.5, 50 mM NaCl, 1 mM DTT, 4% glycerol, room temperature, 30 min; GST-TFs on glutathione beads, 16-mer random dsDNA library, 0.1% formaldehyde crosslink after washing; high values mean tight binding
[1] = target: T1, FEV (Homo sapiens, UniProt Q99581 1-238); conditions: protein: recombinant; tags: N-terminal GST; dsDNA, one strand shown
T1 sequence: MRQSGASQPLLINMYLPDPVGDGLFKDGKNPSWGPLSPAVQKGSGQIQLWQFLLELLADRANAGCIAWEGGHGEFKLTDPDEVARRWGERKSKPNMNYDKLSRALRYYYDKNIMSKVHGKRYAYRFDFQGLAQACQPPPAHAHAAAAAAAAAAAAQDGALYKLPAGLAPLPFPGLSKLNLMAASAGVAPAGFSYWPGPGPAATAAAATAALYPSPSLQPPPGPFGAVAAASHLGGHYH
Outline: (§1)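 Pools of DNA-barcoded human transcription factors, expressed in yeast as GST fusions on glutathione beads and combined with a tag-only sample, were incubated with 200 nmole of a 16-mer random double-stranded DNA library. Incubation took 30 min at room temperature in Tris/NaCl/DTT/glycerol buffer and was followed by washing, 0.1% formaldehyde crosslinking, proximity ligation (BsaI/T4 ligase, 1 h, 37 °C), PCR amplification and sequencing on an Illumina NextSeq500. Binding signal is the ratio of a hexamer's read frequency for a factor to its frequency for the tag-only sample.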

[2] = target: ETV5 (Homo sapiens, UniProt P41161 1-510); conditions: protein: recombinant; tags: N-terminal GST; dsDNA, one strand shown
Chain of ETV5 (P41161 whole entry): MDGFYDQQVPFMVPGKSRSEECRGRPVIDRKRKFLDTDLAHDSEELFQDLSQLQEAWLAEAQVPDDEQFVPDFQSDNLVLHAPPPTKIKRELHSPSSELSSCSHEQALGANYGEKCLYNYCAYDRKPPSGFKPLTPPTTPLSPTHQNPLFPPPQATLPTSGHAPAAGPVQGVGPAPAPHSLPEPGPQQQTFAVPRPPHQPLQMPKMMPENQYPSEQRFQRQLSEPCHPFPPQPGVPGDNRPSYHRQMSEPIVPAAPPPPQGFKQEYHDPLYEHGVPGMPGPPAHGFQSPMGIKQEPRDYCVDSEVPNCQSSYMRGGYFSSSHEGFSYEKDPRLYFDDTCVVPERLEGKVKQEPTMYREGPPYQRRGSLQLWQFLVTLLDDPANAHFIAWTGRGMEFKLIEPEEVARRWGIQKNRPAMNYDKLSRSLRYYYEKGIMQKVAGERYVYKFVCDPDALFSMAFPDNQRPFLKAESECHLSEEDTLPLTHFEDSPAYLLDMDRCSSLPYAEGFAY
Outline: as §1

[3] = target: HSF1 (Homo sapiens, UniProt Q00613 1-529); conditions: protein: recombinant; tags: N-terminal GST; chain copies: 3; dsDNA, one strand shown
Chain of HSF1 (Q00613 whole entry): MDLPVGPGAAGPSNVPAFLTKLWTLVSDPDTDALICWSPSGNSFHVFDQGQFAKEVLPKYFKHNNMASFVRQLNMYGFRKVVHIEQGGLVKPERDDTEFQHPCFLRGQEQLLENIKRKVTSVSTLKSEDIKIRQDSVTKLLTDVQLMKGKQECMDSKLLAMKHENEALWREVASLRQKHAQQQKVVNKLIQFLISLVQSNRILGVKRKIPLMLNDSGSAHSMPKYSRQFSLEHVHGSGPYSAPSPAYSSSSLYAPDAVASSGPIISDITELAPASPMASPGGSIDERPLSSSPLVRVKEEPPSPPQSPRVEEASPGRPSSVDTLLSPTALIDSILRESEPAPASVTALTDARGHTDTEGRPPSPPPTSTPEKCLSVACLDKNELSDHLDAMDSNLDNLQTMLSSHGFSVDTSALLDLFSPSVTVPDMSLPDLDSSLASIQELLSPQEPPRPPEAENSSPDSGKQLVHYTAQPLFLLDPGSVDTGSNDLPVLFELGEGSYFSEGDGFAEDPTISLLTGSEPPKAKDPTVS
Outline: as §1

[4] = target: T2, SPIC (Homo sapiens, UniProt Q8N5J4 1-248); conditions: protein: recombinant; tags: N-terminal GST; dsDNA, one strand shown
T2 sequence: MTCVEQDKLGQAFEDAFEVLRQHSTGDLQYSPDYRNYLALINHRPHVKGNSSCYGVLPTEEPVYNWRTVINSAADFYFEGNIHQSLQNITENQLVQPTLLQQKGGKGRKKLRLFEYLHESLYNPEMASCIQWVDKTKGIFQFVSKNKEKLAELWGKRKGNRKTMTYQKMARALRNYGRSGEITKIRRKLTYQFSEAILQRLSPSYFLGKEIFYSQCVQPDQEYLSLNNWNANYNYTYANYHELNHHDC
Outline: as §1

[5] = target: ELF4 (Homo sapiens, UniProt Q99607 1-663); conditions: protein: recombinant; tags: N-terminal GST; dsDNA, one strand shown
Chain of ELF4 (Q99607 whole entry): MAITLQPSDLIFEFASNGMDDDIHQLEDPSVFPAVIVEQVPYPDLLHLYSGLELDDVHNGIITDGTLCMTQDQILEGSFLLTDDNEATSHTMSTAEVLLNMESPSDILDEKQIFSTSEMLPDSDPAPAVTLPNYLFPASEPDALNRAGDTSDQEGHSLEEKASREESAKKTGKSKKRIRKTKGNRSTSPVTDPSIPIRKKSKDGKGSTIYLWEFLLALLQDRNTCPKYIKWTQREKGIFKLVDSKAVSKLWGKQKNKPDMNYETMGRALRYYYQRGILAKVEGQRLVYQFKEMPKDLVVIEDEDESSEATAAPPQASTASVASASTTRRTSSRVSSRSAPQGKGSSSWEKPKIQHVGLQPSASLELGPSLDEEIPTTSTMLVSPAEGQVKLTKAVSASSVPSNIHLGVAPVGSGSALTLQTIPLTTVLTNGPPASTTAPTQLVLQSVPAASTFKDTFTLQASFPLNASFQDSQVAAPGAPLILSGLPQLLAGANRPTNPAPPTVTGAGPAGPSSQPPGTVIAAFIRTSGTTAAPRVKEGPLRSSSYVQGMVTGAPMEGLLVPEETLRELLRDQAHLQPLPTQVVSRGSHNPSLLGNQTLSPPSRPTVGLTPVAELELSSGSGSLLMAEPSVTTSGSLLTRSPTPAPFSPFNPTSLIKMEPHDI
Outline: as §1

[6] = target: T3, ELK4 (Homo sapiens, UniProt P28324-2 1-405); conditions: protein: recombinant; tags: N-terminal GST; dsDNA, one strand shown
T3 sequence: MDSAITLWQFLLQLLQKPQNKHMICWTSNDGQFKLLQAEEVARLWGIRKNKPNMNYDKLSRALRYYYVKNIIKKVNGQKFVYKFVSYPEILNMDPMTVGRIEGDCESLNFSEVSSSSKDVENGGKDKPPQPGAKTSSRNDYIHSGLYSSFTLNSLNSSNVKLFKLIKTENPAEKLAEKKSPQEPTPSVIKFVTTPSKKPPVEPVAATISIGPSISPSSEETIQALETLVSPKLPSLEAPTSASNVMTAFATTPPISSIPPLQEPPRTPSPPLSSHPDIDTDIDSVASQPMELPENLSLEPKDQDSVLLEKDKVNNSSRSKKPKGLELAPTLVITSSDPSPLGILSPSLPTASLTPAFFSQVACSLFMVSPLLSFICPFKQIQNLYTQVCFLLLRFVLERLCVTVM
Outline: as §1

[7] = target: T4, ETV2 (Homo sapiens, UniProt O00321 1-342); conditions: protein: recombinant; tags: N-terminal GST; dsDNA, one strand shown
T4 sequence: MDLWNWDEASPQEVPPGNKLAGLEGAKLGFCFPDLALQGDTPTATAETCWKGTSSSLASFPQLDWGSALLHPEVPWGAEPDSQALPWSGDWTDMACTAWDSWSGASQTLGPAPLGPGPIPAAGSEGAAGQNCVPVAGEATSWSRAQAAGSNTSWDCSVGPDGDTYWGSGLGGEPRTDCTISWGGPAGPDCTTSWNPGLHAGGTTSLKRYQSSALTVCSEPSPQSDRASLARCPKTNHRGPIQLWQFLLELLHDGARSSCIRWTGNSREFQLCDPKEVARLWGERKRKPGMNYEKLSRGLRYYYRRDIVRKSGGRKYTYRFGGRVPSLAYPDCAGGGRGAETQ
Outline: as §1

[8] = target: T5, ELF3 (Homo sapiens, UniProt P78545 1-371); conditions: protein: recombinant; tags: N-terminal GST; dsDNA, one strand shown
T5 sequence: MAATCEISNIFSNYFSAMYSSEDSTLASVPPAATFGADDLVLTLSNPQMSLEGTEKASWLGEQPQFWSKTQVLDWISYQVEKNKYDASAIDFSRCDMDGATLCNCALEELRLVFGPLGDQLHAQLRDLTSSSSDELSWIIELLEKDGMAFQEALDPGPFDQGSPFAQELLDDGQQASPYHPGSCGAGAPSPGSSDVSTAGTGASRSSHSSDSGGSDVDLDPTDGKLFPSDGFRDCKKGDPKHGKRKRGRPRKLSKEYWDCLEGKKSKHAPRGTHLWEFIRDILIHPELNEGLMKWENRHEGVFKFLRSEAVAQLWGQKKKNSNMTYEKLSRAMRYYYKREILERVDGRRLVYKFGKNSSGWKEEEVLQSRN
Outline: as §1

[9] = target: CRX (Homo sapiens, UniProt O43186 1-299); conditions: protein: recombinant; tags: N-terminal GST; dsDNA, one strand shown
Chain of CRX (O43186 whole entry): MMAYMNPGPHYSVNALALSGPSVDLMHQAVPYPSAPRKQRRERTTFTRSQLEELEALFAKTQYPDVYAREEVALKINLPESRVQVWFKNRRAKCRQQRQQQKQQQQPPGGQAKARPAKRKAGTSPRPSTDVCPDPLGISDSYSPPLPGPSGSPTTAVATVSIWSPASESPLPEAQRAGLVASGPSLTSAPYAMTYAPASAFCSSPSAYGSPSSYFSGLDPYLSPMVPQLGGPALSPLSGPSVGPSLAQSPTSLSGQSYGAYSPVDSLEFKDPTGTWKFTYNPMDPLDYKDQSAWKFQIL
Outline: as §1

[10] = target: ETV1 (Homo sapiens, UniProt P50549 1-477); conditions: protein: recombinant; tags: N-terminal GST; dsDNA, one strand shown
Chain of ETV1 (P50549 whole entry): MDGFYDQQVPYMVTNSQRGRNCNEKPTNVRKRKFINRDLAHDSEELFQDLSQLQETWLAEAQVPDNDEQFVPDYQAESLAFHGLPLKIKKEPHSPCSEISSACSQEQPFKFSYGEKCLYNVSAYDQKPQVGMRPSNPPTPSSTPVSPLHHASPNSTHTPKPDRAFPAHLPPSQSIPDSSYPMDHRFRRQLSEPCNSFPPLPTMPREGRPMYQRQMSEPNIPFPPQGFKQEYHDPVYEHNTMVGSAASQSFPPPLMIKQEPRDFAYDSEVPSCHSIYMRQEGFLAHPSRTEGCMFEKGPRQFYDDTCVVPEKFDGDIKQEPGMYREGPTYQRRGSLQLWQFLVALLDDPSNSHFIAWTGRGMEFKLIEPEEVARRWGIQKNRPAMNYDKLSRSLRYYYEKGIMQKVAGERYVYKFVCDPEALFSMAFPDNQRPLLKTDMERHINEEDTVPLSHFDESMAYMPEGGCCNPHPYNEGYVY
Outline: as §1

Sequence: TCTGCG
- binding signal [1]: 1.22 fold enrichment (6-mer frequency, TF over GST control)
- binding signal [2]: 1.22 fold enrichment (6-mer frequency, TF over GST control)
- binding signal [3]: 1.15 fold enrichment (6-mer frequency, TF over GST control)
- binding signal [4]: 1.24 fold enrichment (6-mer frequency, TF over GST control)
- binding signal [5]: 1.2 fold enrichment (6-mer frequency, TF over GST control)
- binding signal [6]: 1.14 fold enrichment (6-mer frequency, TF over GST control)
- binding signal [7]: 1.19 fold enrichment (6-mer frequency, TF over GST control)
- binding signal [8]: 1.31 fold enrichment (6-mer frequency, TF over GST control)
- binding signal [9]: 1.09 fold enrichment (6-mer frequency, TF over GST control)
- binding signal [10]: 1.45 fold enrichment (6-mer frequency, TF over GST control)
